Screening results from PubChem.
Only some compounds are listed: those with a hit (about 9.2% of all), similar ones and a draw of the others.
Lamin A splicing – qHTS Assay for Modulators of Lamin A Splicing; HeLa LMNA splicing GFP/RFP minigene ratio, 48 h; Potency, µM (doses to about 46.1 µM), for inactives: at the highest dose ratio change, negative = inhibition, hits mostly inhibitors; 200,000 compounds, 0.01% hits; AID 1487, 2009; active = well fitted inhibition curve with a large enough effect in the signal ratio, with a control signal flat, not every such curve was filed as active; inconclusive = small, poorly fitted or top-dose-only effect, or effect the other way, or a change in a side signal; the % refers to the signal ratio; note: % is set by controls: 0 for no effect and ±100 for the full control effect
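S3 HeLa cells stably expressing lamin A-EGFP splicing minigene plus DsRed2, 600 cells/well, 48 h compound exposure at 37C. Laser-scanning cytometry; analysed as GFP (500-530 nm)/RFP (575-640 nm) total intensity ratio; 0.5% DMSO vehicle.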
ALDH1A1 block – qHTS Assay for Inhibitors of Aldehyde Dehydrogenase 1 (ALDH1A1); Purified ALDH1A1, NADH fluorescence, propionaldehyde substrate; Potency, µM (series often up to 75.3 µM), for inactives: at the top dose activity, negative = inhibition, hits mostly inhibitors; 220,000 compounds, 7.3% hits; AID 1030, 2008;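 note: plate controls were no enzyme wells and a reference inhibitor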
Target sequence (P00352 whole entry, looked up): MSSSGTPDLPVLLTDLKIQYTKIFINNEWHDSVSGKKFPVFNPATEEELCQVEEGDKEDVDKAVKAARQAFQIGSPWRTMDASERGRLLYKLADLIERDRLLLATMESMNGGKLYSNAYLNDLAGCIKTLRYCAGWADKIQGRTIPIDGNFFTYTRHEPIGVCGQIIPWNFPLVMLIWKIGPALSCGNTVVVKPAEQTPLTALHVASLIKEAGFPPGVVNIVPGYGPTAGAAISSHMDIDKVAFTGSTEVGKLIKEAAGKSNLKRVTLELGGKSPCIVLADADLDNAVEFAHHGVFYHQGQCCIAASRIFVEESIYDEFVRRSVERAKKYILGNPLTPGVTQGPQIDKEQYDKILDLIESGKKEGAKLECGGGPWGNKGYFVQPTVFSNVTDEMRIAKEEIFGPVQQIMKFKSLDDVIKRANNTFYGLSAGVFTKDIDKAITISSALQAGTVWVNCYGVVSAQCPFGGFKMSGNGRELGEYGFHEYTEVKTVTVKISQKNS
HttQ103 aggreg – qHTS Multiplex Assay to Identify Dual Action Probes in a Cell Model of Huntington: Aggregate Formation (GFP). 220,000 compounds, 1.1% hits. PC12 HttQ103-GFP aggregates, Acumen cytometry, 40 h. Potency, µM (top dose mostly 46.1 µM), without a hit: top-dose activity change, negative = inhibition, usual class: inhibitors. AID 1688, 2009; active = well fitted curve in the direction sought with a large enough effect; inconclusive = small, poorly fitted or top-dose-only effect, or another doubt; inactive = no such curve, though single readings can be large; an effect the other way counts as inactive or inconclusive; note: % is set by controls: 0 for no effect and ±100 for the full control effect; nearly all actives have a fitted effect of over 60% in size
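Inducible Q103 Huntingtin exon 1–GFP PC12 line, 1500 cells/well in phenol red free DMEM with 5% equine and 5% calf serum. Tebufenozide 100 nM induced expression; compounds titrated; aggregates quantified by cytometry.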
JMJD2E inh – qHTS Assay for Inhibitors of Human Jumonji Domain Containing 2E (JMJD2E) | Lysine-specific demethylase 4E (Homo sapiens), B2RXH2 | JMJD2E catalytic domain, FDH-coupled NADH fluorescence (FDH is formaldehyde dehydrogenase) | Potency, µM (titrated, usually from 57.1 µM), inactives show at the highest dose activity change, negative = inhibition, most hits filed as inhibitors | 230,000 compounds, 1.6% hits;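 note: 0% = wells with enzyme and -100% = buffer wells without enzyme; nearly all actives have a fitted effect of over 50% in size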
HPGD block – qHTS Assay for Inhibitors of HPGD (15-Hydroxyprostaglandin Dehydrogenase); 15-hydroxyprostaglandin dehydrogenase [NAD(+)] (Homo sapiens), P15428; purified HPGD, NADH fluorescence kinetic, PGE2 substrate; Potency, µM, for the others: at the top dose activity change, negative = inhibition, actives largely listed as inhibitors; 150,000 compounds, 4.3% hits; note: % is set by controls: 0 for no effect and ±100 for the full control effect
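20 nM HPGD preincubated 15 min at room temperature with compound in 50 mM Tris-HCl pH 8, 0.01% Tween 20. Started with 1 mM NAD+ and 30 uM prostaglandin E2; NADH fluorescence (360/450 nm) read 5 times over 30-s intervals, last minus first.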
HTT cytoprotect – qHTS Multiplex Assay to Identify Dual Action Probes in a Cell Model of Huntington: Cytoprotection (ATP); PC12 HTT-Q103 induced, cytoprotection, ATP luminescence, 40 h; Potency, µM (series often up to 56.4 µM), for the others: cytoprotection (ATP increase), usual class: activators; 230,000 compounds, 0.14% hits; AID 1471, 2008; active = well fitted curve in the direction sought with a large enough effect; inconclusive = small, poorly fitted or top-dose-only effect, or another doubt; inactive = no such curve, though single readings can be large; an effect the other way counts as inactive or inconclusive; note: % of control where 0% means no effect; nearly all actives have a fitted effect of over 45% in size
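Quantitative HTS on tebufenozide-induced (100 nM) PC12 cells expressing HTTQ103 exon 1–GFP; compounds tested as a concentration series; survival measured via cellular ATP.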
Starred values were filed as active, the others as inactive; ? = inconclusive; / = no result shown; ! = not confirmed by another sample; [ ] = dose if it differs, or a comment. Unless noted, calls come from the whole dose curve; as a rule, active = well fitted inhibition curve with a large enough effect (not every such curve was filed as active); inconclusive = small, poorly fitted or top-dose-only effect, or another doubt; inactive = no such curve, though single readings can be large or run the other way. Potency is the fitted concentration of half-maximal effect.

SMILES | Lamin A splicing | ALDH1A1 block | HttQ103 aggreg | JMJD2E inh | HPGD block | HTT cytoprotect
CC(=O)N1CCC[C@@]2(CCN(Cc3nccs3)C2)C1 | / | ? | / | / | -12.4% | 7.8%
COC(=O)C1=C(C)NC(=S)NC1c1ccco1 (stereo unspecified) | / | ? | 10.2% | 0.0% | / | /
COc1cc(OC)c2c(=O)cc(-c3ccccc3)oc2c1 | / | ? | 13.4%[9.22 µM] | ? | / | -35.4%[10 µM]
COC(=O)[C@@]1(Cc2ccc(OC)cc2)[C@@H]2C(=CC(=O)[C@H]2CC(=O)C(=O)N2CCCC2)CN1C(=O)c1ccccc1 | 4.6% | -1.5% | ? | -1.2% | -6.6% | 7.08µM*
Cc1ccc(S(=O)(=O)c2cc(OC(=O)c3ccco3)ccc2OC(=O)c2ccco2)cc1 | -13.7% | 0.5% | 21.1% | -1.7% | -14.5% | 10.2%[10 µM]
COc1ccc(Cl)cc1NC(=S)NNC(=O)c1cccnc1 | / | -15.2% | -9.3% | -2.6% | / | -29.1%
CCOC(=O)/C(=C/c1ccc(OC(=O)c2ccccc2)cc1)C(C)=O | -8.4% | ? | -16.7% | 7.94µM* | ? | /
O=C(CSCc1cccc(Br)c1)N=Nc1c(O)[nH]c2ccccc12 | 9.6% | 7.94µM* | -0.6% | -10.8% | -15.0% | -13.3%
Cc1ccc(-n2c(=O)cc(N3CCN(c4ccccc4Cl)CC3)[nH]c2=O)cc1 | 3.9%[46 µM] | / | / | / | / | /
Cn1c(=O)[nH]c(=O)c2c1nc(N1CCCC1)n2CCCSc1nnnn1-c1ccccc1 | ? | 11.2µM* | 7.7% | -0.5% | -11.9% | -1.5%[10 µM]
Cc1ccc(-c2nc3ccccc3[nH]2)cc1NC(=S)NC(=O)c1ccccc1Br | 8.9%[0.0737 µM] | 28.2µM* | ? | -1.8% | -14.8% | -83.6%
CC(NC(=O)CCCCCN1C(=O)c2ccccc2C1=O)c1ccc2c(c1)CCCC2 (stereo unspecified) | -4.1% | ? | 0.7% | 4.6% | -3.1% | 14.3%[10 µM]
Oc1c(/C=C/C=C/C=Nc2ccccc2)sc(=S)n1Cc1ccccc1 | / | / | -9.3%[9.22 µM] | ? | / | -10.9%[10 µM]
CC(C)=NNC(=O)c1c(O)c2ccccc2[nH]c1=O | / | 12.6µM* | -8.2%[9.22 µM] | ? | / | 14.6%[10 µM]
CCN(CC)Cc1cc(C(C)=O)ccc1OCC(C)C | 3.4% | 1.12µM* | -17.2% | -5.0% | -2.7% | -27.6%
C#CC(=O)N(c1ccc(OC)c(OC)c1)C(C(=O)NC1CCCC1)c1cccs1 (stereo unspecified) | -21.6% | -2.3% | ? | 1.6% | -5.5% | 0.9%[10 µM]
COc1cc(-c2ccc(-[n+]3nc(-c4ccccc4)nn3-c3ccc([N+](=O)[O-])cc3)c(OC)c2)ccc1-[n+]1nc(-c2ccccc2)nn1-c1ccc([N+](=O)[O-])cc1 | / | / | -12.5% | / | / | -63.7%
Clc1ccc(N/N=C/c2cccnc2)cc1 | ? | 25.1µM* | 12.2% | -19.4% | -12.0% | -21.3%[10 µM]
COc1cccc(-n2c(SCC(=O)N3CCCc4ccccc43)nc3c([nH]c4ccccc43)c2=O)c1 | 10.6%[46 µM] | / | / | / | / | /
COc1ccc2c(c1)C(c1ccccc1OC)CC(=O)O2 (stereo unspecified) | / | ? | / | / | -8.8% | -8.8%
O=C(CSc1cccs1)NCCc1ccccc1 | 3.7% | -6.5% | -0.3% | 6.8% | 14.1µM* | 12.3%[0.074 µM]
CCOC(=O)C1=C(N)n2c(s/c(=C/c3ccco3)c2=O)=C(C(=O)OC)C1c1ccco1 (stereo unspecified) | -14.9% | ? | 30.2% | ? | -29.3% | -63.3%
CC(C)[C@H](NS(=O)(=O)c1ccccc1)C(=O)OCC(=O)NC(=O)c1cccn1C | 4.9% | 12.6µM* | 27.7% | -3.5% | -15.4% | 1.0%
Cc1ccc(CCC(=O)Nc2nccs2)o1 | 12.5% | ? | -16.3% | -0.1% | 28.2µM* | -3.4%[10 µM]
COc1ccc(OC)c(S(=O)(=O)Nc2ccc(O)c(Sc3ncn[nH]3)c2)c1 | ? | 7.5% | 8.2% | -7.9% | 22.4µM* | 9.1%[0.074 µM]
CS(=O)(=O)Nc1ccc(N2CCCCC2)c(Cl)c1 | -15.8% | -7.5% | 10.0% | -6.6% | 7.08µM* | 10.0%[10 µM]
